# Experimental data: PubChem BioAssay AID504834 (National Center for Advancing Translational Sciences (NCATS), 2011)
# Among all 320,000 compounds or so, about 22,000 (6.9%) were called active. Not shown: some 27% with an inconclusive outcome. The sample holds actives, similar compounds and a random draw of the others, so the mix is not that of the screen. The call rests on the fitted dose curve; in most records, active means well fitted inhibition curve with a large enough effect; inconclusive means small, poorly fitted or top-dose-only effect, or another doubt; inactive means no such curve, though single readings can be large or run the other way.
# Assay: Primary qHTS for delayed death inhibitors of the malarial parasite plastid, 96 hour incubation
# Settings: P. falciparum luciferase reporter growth; series mostly up to 28.7 µM; activity change, negative = inhibition: at the top concentration
# How it was run: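 Cell-based qHTS: luciferase-tagged P. falciparum in erythrocytes (2% hematocrit, 0.05% parasitemia final) incubated with compounds for 96 hours, 37 C, 5% CO2; luciferase detection reagent then added and luminescence measured.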
# On the % scale 0 is the no-effect control and ±100 the full control effect; potency means the concentration at half of the fitted maximal effect.
Structure (SMILES),"activity change, negative = inhibition",Potency
Cc1ccc(C)c(OCCC(=O)OCC(=O)N2CCN(c3ccccc3)CC2)c1,-25.7% (inactive),
CCc1ccc(OCC2c3cc(OC)c(OC)cc3CCN2C(C)=O)cc1 (configuration not stated),3.03% (inactive),
COC(=O)c1c(-c2ccc(C)cc2)csc1N,,13.1 µM (active)
Cc1cc([N+](=O)[O-])c(-c2ccc(/C=N/n3cnnc3)o2)cc1Cl,7.67% (inactive),
CCN(CC)CCCNC(=O)c1c(O)c2cc(F)cc3c2n(c1=O)C(C)CC3 (configuration not stated),63.5% (inactive),
S=C(NCC1COc2ccccc2O1)Nc1ccc(Br)cc1 (configuration not stated),-2.67% (inactive),
Cc1cc2ccccc2n1CCC(=O)O,29% (inactive),
COc1ccc(N2C(=O)CCC(C(=O)N(C)C3CCCCC3)C2c2ccc(OC)c(OC)c2)cc1 (configuration not stated),-2.32% (inactive),
COc1cccc(CC(=O)Nc2nc(-c3ccc(OC)c(OC)c3)cs2)c1,-22.7% (inactive),
CCOC(=O)Nc1ccc2c(c1)N(C(=O)CCCl)c1ccccc1[S@]2=O,-14.6% (inactive),
Cn1c(Nc2ccccc2)cc(=O)n(C)c1=O,11.9% (inactive),
CCc1nn(CCCC(=O)NC(C)c2ccccc2)c(=O)c2cc3occc3n12 (configuration not stated),0.559% (inactive),
Cc1noc(C)c1C(=O)NCCc1ccc(S(N)(=O)=O)cc1,29.7% (inactive),
CCN1C(=O)[C@@H]2[C@@H](c3ccc(-c4ccc(OC)cc4)c(OC)c3)N3CCC[C@@]3(C(=O)OC)[C@@H]2C1=O,,10.4 µM (active)
COc1ccc(OC)c(NC(=S)N2CCc3ccccc3C2)c1,,4.15 µM (active)
C#Cc1ccc([C@@H]2C=C(C(=O)O)O[C@H](OCCCCO)C2)cc1,60.2% (inactive),
CC1(C)CC(N2CCN(C(c3ccccc3)c3ccccc3)CC2)=CC(=[N+]2CCCCC2)C1,,0.415 µM (active)
O=C(CSc1nnc(-c2ccccn2)n1-c1ccccc1)Nc1ccc2c(c1)OCO2,11.5% (inactive),
CC1C(=O)Nc2ccccc2N1C(=O)c1ccc(F)cc1F (configuration not stated),4.46% (inactive),
CC(=O)Nc1ccc(SC[C@H](Cc2ccccc2)N2CC[C@@H](C)CCC2=O)cc1,,3.29 µM (active)
COC(=O)c1c(C)oc(C)c1S(=O)(=O)NCc1ccc(Cl)cc1,5.34% (inactive),
CN1CCN(C(=O)C2=C[C@H](c3ccc4c(c3)OCO4)C[C@H](OCc3ccc(CO)cc3)O2)CC1,-0.234% (inactive),
CN(Cc1cccc2ncccc12)C(=O)CC1C(=O)NCCN1Cc1ccc(F)cc1 (configuration not stated),,13.1 µM (active)
Cc1cc(C(=O)CSc2nc(N)cc(=O)[nH]2)c(C)n1Cc1ccco1,-25.3% (inactive),
C=CCCC(=O)Nc1nc(C)c(-c2csc(Nc3ccc(Cl)cc3)n2)s1,,0.657 µM (active)
CCOC(=O)C(Cc1ccccc1)NC(=O)CCC(=O)c1ccc(OC)cc1 (configuration not stated),28.2% (inactive),

Structure (SMILES),"activity change, negative = inhibition",Potency
Cc1cccc(C)c1NC(=O)CS(=O)CC(=O)N1CCN(c2ccccc2)CC1 (configuration not stated),36.4% (inactive),
CC(C)(CNC(=O)Cc1ccc(Cl)cc1Cl)N1CCOCC1,4.76% (inactive),
CC(C)(C)n1cnnc1Sc1ccc([N+](=O)[O-])cn1,,1.65 µM (active)
COc1ccccc1/C=C/C(=O)NC(=S)N1CCOCC1,1.93% (inactive),
CCOC(=O)N1CCN(C(=O)CN(c2ccc(C)c(C)c2)S(=O)(=O)c2ccccc2)CC1,21.9% (inactive),
C#CCOc1ccc(/C=C2/C(=O)ON=C2C)cc1OCC,-7.81% (inactive),
NC(=O)c1ccc(Nc2ccc3c(c2)CCC3)c([N+](=O)[O-])c1,-3.89% (inactive),
COc1ccc(C2/C=C\CN(S(=O)(=O)c3cccs3)CC(=O)N2Cc2ccc(F)cc2)cc1 (configuration not stated),,10.4 µM (active)
COc1ccc(N(C)C(=O)CCS(=O)(=O)c2cccc3nsnc23)cc1,6.94% (inactive),
Cc1cccc(NC(=O)C2CCN(S(=O)(=O)c3cccc4cccnc34)CC2)c1,,5.86 µM (active)
Cc1ccc(NC(=O)C2CC(c3ccc(F)cc3)=NO2)cc1 (configuration not stated),,4.15 µM (active)
CCOc1ccccc1-c1cc(C(=O)N2CCOCC2)c2ccccc2n1,-10.4% (inactive),
CCSc1ncnc2c(C#N)c3n(c12)CCCCC3,,11.7 µM (active)
Cc1cc(C(=O)N/N=C/c2ccccn2)c2ccccc2n1,-1.75% (inactive),
CNS(=O)(=O)c1cccc(C(=O)OCCCC(=O)c2ccccc2)c1,-12.1% (inactive),
COc1cc([N+](=O)[O-])cc([N+](=O)[O-])c1NC(=O)N1CCOCC1,-1.21% (inactive),
O=C(NCCc1ccccc1)C1CC1,24.6% (inactive),
COc1cccc(CN2CCNC(=O)C2CC(=O)N(C)CCc2ccccn2)c1 (configuration not stated),32.9% (inactive),
CCOc1ccc(N(CC(=O)NCCc2ccc(OC)cc2)S(C)(=O)=O)cc1,22.2% (inactive),
O=C(NCc1ccncc1)C1CCCN(S(=O)(=O)c2ccc(Br)cc2)C1 (configuration not stated),19.8% (inactive),
N#CCCN(C(=O)COC(=O)c1ccc(S(=O)(=O)N2CCCCCC2)cc1)c1ccccc1,21.3% (inactive),
COc1ccc(-c2nc3cc([N+](=O)[O-])ccc3o2)cc1OC,-9.95% (inactive),
Nc1nnnn1/N=C/c1cccs1,,1.85 µM (active)
CC(C)(C)SCCSC1=CC(=O)CC(c2ccccc2)C1 (configuration not stated),35.7% (inactive),
Cc1cc(C)cc(Oc2c(C(F)(F)F)oc3cc(OCC(=O)O)ccc3c2=O)c1,38.5% (inactive),
Cc1ccc2[nH]c(=O)c(CN(CC3COCCO3)C(=O)Nc3ccccc3C)cc2c1 (configuration not stated),,0.465 µM (active)

Structure (SMILES),"activity change, negative = inhibition",Potency
Cc1nc(-c2nnc(SCC(=O)Nc3cc(C(F)(F)F)cc(C(F)(F)F)c3)n2C)cs1,25.6% (inactive),
O=C(OCC(=O)N1CCCC1=O)c1cc(S(=O)(=O)N2CCOCC2)ccc1Cl,16.7% (inactive),
O=C(O)C(NS(=O)(=O)c1cccc2nsnc12)c1ccccc1 (configuration not stated),19.4% (inactive),
O=C(CNC(=O)c1cccs1)N/N=C/c1cccc(Br)c1,38.7% (inactive),
COc1ccc2cc(C(=O)C3CCCN(C(=O)c4sc(C)nc4C)C3)ccc2c1 (configuration not stated),,13.1 µM (active)
O=C(/C=C/c1ccccc1[N+](=O)[O-])NCC1CCCO1 (configuration not stated),0% (inactive),
N#Cc1ccc(/C=C2\CCn3c2nc2cc(C(=O)O)ccc2c3=O)cc1,-12.8% (inactive),
O=C(c1ccc(-n2cnnn2)cc1)N1CCN(C(c2ccccc2)c2ccccc2)CC1,,4.65 µM (active)
O=C(Cc1ccccc1)N1CCN(S(=O)(=O)c2ccc([N+](=O)[O-])cc2)CC1,0.489% (inactive),
CCOC(=O)c1sc(NC(=O)COc2ncnc3ccccc23)c(C(=O)OCC)c1C,-21.2% (inactive),
CN(Cc1ccccc1)S(=O)(=O)c1nnc(NC(=O)c2ccccc2F)s1,94.1% (inactive),
CN1CCN(CC(=O)Nc2cccc([N+](=O)[O-])c2)CC1,-26% (inactive),
NCCCCC(N)C(=O)O (configuration not stated),-8.26% (inactive),
CCCCOC(=O)Nc1nnc(CC(=O)NCc2ccccc2)s1,-8.9% (inactive),
CCC1(C)Cc2c(sc3[nH]c(=S)n(Cc4ccccc4)c(=O)c23)CO1 (configuration not stated),16.8% (inactive),
Oc1ccc(Cl)c2c1CCC2,-18% (inactive),
COc1ccc(CCN2CNc3c(c(=O)n(C)c(=O)n3C)C2)cc1OC,,13.1 µM (active)
Oc1cccc(C2c3[nH]c4ccccc4c3CCN2Cc2cnn(-c3ccccc3)c2)c1 (configuration not stated),2.75% (inactive),
O=[N+]([O-])c1ccc2oc(-c3cccc(O)c3)nc2c1,-7.91% (inactive),
O=C(/C=C/c1ccccc1[N+](=O)[O-])OCC(=O)N1CCCC1,4.58% (inactive),
COc1cccc(COC(=O)C2CCN(S(=O)(=O)c3cccs3)CC2)c1OC,8.27% (inactive),
CCCCN(CC)C(=O)c1ccc2c(c1)OCO2,0% (inactive),
S=C(NCc1ccco1)NCc1ccccc1Cl,41.9% (inactive),
CC(=O)N(C)c1ccc(NC(=O)C(F)(F)F)cc1,-17.5% (inactive),
COc1ccc(-c2noc(C(C)NS(=O)(=O)c3ccc(NC(C)=O)cc3)n2)cc1 (configuration not stated),-5.21% (inactive),
O=C(NCc1cccnc1)Nc1ccccc1F,,inactive

Structure (SMILES),"activity change, negative = inhibition",Potency
COc1ccc(CNS(=O)(=O)c2ccc(NC(=O)N3CCCCC3)cc2)cc1,-9.06% (inactive),
Cc1cccc(Cn2c(N3CCN(c4ccccc4)CC3)nc3c2c(=O)n(C)c(=O)n3C)c1,104% (inactive),
COc1cc(NC(=S)N2CCCC(C)C2)c(OC)cc1Cl (configuration not stated),3.26% (inactive),
COc1ccc2c(c1OC)C(=O)N(c1ccc(O)cc1)C2,39% (inactive),
Cc1cc(SCc2c(F)cccc2Cl)nc(=O)[nH]1,,11.7 µM (active)
O=C(NCCNc1ccc([N+](=O)[O-])cc1Cl)c1ccccc1F,-45.8% (inactive),
CCOC(=O)c1ccc(NC(=O)CSc2ncccn2)cc1,-0.551% (inactive),
CN(C(=O)CN1C(=O)NC(C)(CCc2ccccc2)C1=O)c1ccccc1 (configuration not stated),38.7% (inactive),
CC(C)c1ccc(C2C(C(=O)c3ccco3)=C(O)C(=O)N2CC2CCCO2)cc1 (configuration not stated),-16% (inactive),
O=C(CCS(=O)(=O)c1ccc2c(c1)NC(=O)CS2)NCc1ccccc1Cl,11.6% (inactive),
CC(CCN1CCN=C1N(C)C)c1ccccc1 (configuration not stated),0% (inactive),
Cc1cccc(C)c1NC(=O)CN(C)C(=O)CCC(=O)c1ccccc1,-21% (inactive),
CCOc1ccc(NC(=O)CC(Cc2ccc(Cl)cc2)C(=O)O)cc1 (configuration not stated),-6.41% (inactive),
O=C(Nc1nnc(C2CC2)s1)c1cc(Cl)sc1Cl,6.36% (inactive),
COc1ccccc1CCCNC(=O)C1CCC(=O)N(CCN2CCOCC2)C1 (configuration not stated),6.7% (inactive),
CC1=C(C(N)=O)C(c2ccc(Br)cc2)n2ncnc2N1 (configuration not stated),9.45% (inactive),
Cc1ccc(C2CC(c3cccc(NS(C)(=O)=O)c3)=NN2S(C)(=O)=O)cc1 (configuration not stated),39.8% (inactive),
CC(OC(=O)CCC(=O)c1ccccc1)C(=O)Nc1ccc(F)cc1 (configuration not stated),4.68% (inactive),
Cc1cc(NC(=O)c2ccco2)c(=O)n(Cc2c(F)cccc2Cl)c1,-11.1% (inactive),
O=C(Nc1ccccc1)Nc1ccc(C(F)(F)F)cn1,38.6% (inactive),
CN(C(=O)CSc1nnc(-c2ccc3c(c2)OCO3)o1)C1CCS(=O)(=O)C1 (configuration not stated),-13.6% (inactive),
Cc1ccc(NC(=O)CSc2nn3c(=O)c(C)nnc3s2)cc1Cl,,9.28 µM (active)
O=C(CSc1nc2ccccc2c(=O)n1CCCO)NC1CC1,12.2% (inactive),
O=C(CSc1ncn[nH]1)Nc1nc(-c2cccc([N+](=O)[O-])c2)cs1,7.32% (inactive),
